# Data published in PubChem BioAssay (NCATS).
# Inconclusive results are not listed. A call without a number means that no potency is given here. Active and inactive are the calls of the source. The call rests on the fitted dose curve; in most records, active means well fitted inhibition curve with a large enough effect; inconclusive means small, poorly fitted or top-dose-only effect; inactive means flat fitted curve, though single readings scatter.
# Biological target: Phospholipid hydroperoxide glutathione peroxidase GPX4 (Homo sapiens) (UniProt P36969)
# Test: Primary qHTS Assay for Inhibitors of Recombinant Selenoprotein Glutathione Peroxidase 4 (GPX4) (AID 1845192); further: nearly all actives have a fitted effect of over 65% in size
# Details: recombinant GPX4, GR-coupled NADPH fluorescence, 15 min; series mostly up to 50 µM
# Outline: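 NADPH consumption followed by fluorescence at 340/450 nm, t=0 and after 15 min at room temperature. Reaction started with cumene hydroperoxide (0.5 mM final) after 30 min compound–GPX4 preincubation; final 200 nM GPX4, 100 nM GR, 1 mM GSH, 0.5 mM NADPH.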
# Potency means the concentration at half of the fitted maximal effect.
# Phospholipid hydroperoxide glutathione peroxidase GPX4 (Homo sapiens), sequence (P36969 whole entry, looked up): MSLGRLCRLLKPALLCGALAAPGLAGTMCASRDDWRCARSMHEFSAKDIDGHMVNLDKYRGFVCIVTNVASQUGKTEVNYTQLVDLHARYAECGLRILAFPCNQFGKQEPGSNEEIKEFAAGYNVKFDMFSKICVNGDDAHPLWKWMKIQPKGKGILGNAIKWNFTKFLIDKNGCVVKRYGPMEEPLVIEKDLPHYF
row,SMILES,Potency
1,Nc1[nH]nc2nnc(-c3c(-c4ccccc4)nn4ccccc34)cc12,inactive
2,C[C@@H]1CCO[C@H]2Cn3cc(C(=O)NCc4ccc(F)cc4F)c(=O)c(O)c3C(=O)N12,inactive
3,c1ccc(CNc2nc(N3CCOc4ccccc43)nc3c2CCCC3)cc1,inactive
4,C[C@H](c1ccc(F)cc1CCCC(=O)O)N(c1cc(F)ccc1F)S(=O)(=O)c1ccc(Cl)cc1,inactive
5,N#Cc1ccc(Oc2ccc3c(c2)COB3O)cc1,inactive
6,COc1nc(C)cnc1NS(=O)(=O)c1cccnc1-c1ccc(-c2nnco2)cc1,inactive
7,Cc1nc(C(=O)NCC(=O)O)c(O)c2ccc(Oc3ccccc3)cc12,inactive
8,CN1C(=O)C(Cc2c[nH]c3ccccc23)NC1=S (stereo not given),inactive
9,CC[C@H](CC#N)OC(=O)N[C@@H](C)c1cccc(NC(=O)Nc2ccc(-c3cnco3)c(OC)c2)c1,inactive
10,CN1CCc2c(n(Cc3ccc(C(=O)NO)cc3)c3ccccc23)C1,inactive
11,CN(C)CCCNC(=O)c1ccc(-c2cc(O)c3ncccc3c2)cc1,inactive
12,CS(=O)(=O)c1ccc(C2=C(c3ccccc3)C(=O)OC2)cc1,inactive
13,COc1ccc(Cn2ccc3ccc(C(=O)NO)cc32)cc1,inactive
14,NS(=O)(=O)c1cc(Cl)c(Cl)c(S(N)(=O)=O)c1,inactive
15,O=C(c1ccc(C(=O)N2CCC(N3CCCC3)CC2)c(Nc2ccccc2)c1)N1CCC(N2CCCC2)CC1,inactive
16,Cc1ccc(C2=Nc3ccc(Cl)cc3OC2)cc1,inactive
17,CC1CCN(c2cc(N3CCN(C)CC3)ccc2NC(=O)c2cc(C#N)c[nH]2)CC1,inactive
18,COc1cc(Nc2nc3ccccc3nc2NS(=O)(=O)c2ccc(NC(=O)c3ccc(C)c(OC)c3)cc2)cc(OC)c1,inactive
19,Cc1ccc2c(c1)C(=O)[C@]1(O)CCN(c3ccccc3)C1=N2,inactive
20,Cc1cc(C(C)Nc2ccccc2)c2nc(N3CCOCC3)cc(=O)n2c1 (stereo not given),inactive
21,CCNC(=O)c1noc(-c2cc(C(C)C)c(O)cc2O)c1-c1ccc(CN2CCOCC2)cc1,inactive
22,CN1CCN(c2cccc(Nc3nc4c(-c5ccc(S(C)(=O)=O)cc5)cccn4n3)c2)CC1,inactive
23,O=C(Nc1ccc(OC(F)(F)F)cc1)c1sccc1NCc1ccnc2ccccc12,inactive
24,C=C1c2cccc(O)c2C(O)=C2C(=O)[C@@]3(O)C(O)=C(C(N)=O)C(=O)[C@@H](N(C)C)[C@@H]3[C@@H](O)[C@H]12,11.4 µM (active)
25,CCN1CCN(c2ccc(Nc3cc(N(C)C(=O)Nc4c(Cl)c(OC)cc(OC)c4Cl)ncn3)cc2)CC1,inactive

# Biological target: Luciferin 4-monooxygenase (Photinus pyralis) (UniProt P08659)
# Test: Primary firefly luciferase (FLuc) qHTS assay for identification of artifact compounds. (AID 1845220); further: nearly all actives have a fitted effect of over 60% in size
# Details: purified firefly luciferase, luminescence, 5 min; series mostly up to 54.1 µM
# Outline: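 Cell-free, 1536-well qHTS. Buffer pH 7.6 with 0.01% Tween-20 and 0.05% BSA; 10 uM D-luciferin, 10 uM ATP; 10 nM P. pyralis luciferase; luminescence after 5 min.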
row,SMILES,Potency
1,Nc1[nH]nc2nnc(-c3c(-c4ccccc4)nn4ccccc34)cc12,inactive
2,C[C@@H]1CCO[C@H]2Cn3cc(C(=O)NCc4ccc(F)cc4F)c(=O)c(O)c3C(=O)N12,inactive
3,c1ccc(CNc2nc(N3CCOc4ccccc43)nc3c2CCCC3)cc1,inactive
4,CC1=C[C@@H]2[C@@H]([C@@H](O)C[C@@]3(C)[C@H]2C[C@@H](C)[C@]3(O)C(=O)CO)[C@@]2(C)Cc3cnn(-c4ccccc4)c3C=C12,inactive
5,C[C@H](c1ccc(F)cc1CCCC(=O)O)N(c1cc(F)ccc1F)S(=O)(=O)c1ccc(Cl)cc1,inactive
6,Cc1cc(-c2ncc(CC(=O)Nc3ccc(-c4cnccn4)cn3)cc2C)ccn1,inactive
7,N#Cc1ccc(Oc2ccc3c(c2)COB3O)cc1,inactive
8,COc1nc(C)cnc1NS(=O)(=O)c1cccnc1-c1ccc(-c2nnco2)cc1,inactive
9,CN(C)c1ccc(-c2nc3ncc(Cl)c(N4CCN(CC(=O)Nc5nccs5)CC4)c3[nH]2)cc1,inactive
10,O=C(CCCN1CCN(c2ccc(F)cc2)CC1)NC1c2ccccc2CSc2ccccc21 (stereo not given),inactive
11,COc1ccc(-c2nc3ccc(C4=NNC(=O)CC4C)cc3[nH]2)cc1 (stereo not given),10.7 µM (active)
12,CN1C(=O)C(Cc2c[nH]c3ccccc23)NC1=S (stereo not given),inactive
13,CC[C@H](CC#N)OC(=O)N[C@@H](C)c1cccc(NC(=O)Nc2ccc(-c3cnco3)c(OC)c2)c1,inactive
14,COc1nccc(-c2c(-c3ccc(F)cc3)ncn2C2CCNCC2)n1,inactive
15,CN1CCc2c(n(Cc3ccc(C(=O)NO)cc3)c3ccccc23)C1,inactive
16,NS(=O)(=O)c1ccc(Nc2nc(OCC3CCCCC3)c3[nH]cnc3n2)cc1,inactive
17,CN(C)CCCNC(=O)c1ccc(-c2cc(O)c3ncccc3c2)cc1,inactive
18,C[C@@]1(C(=O)Nc2ccc(F)nc2)CCCN1c1nc(Nc2cc(C3CC3)[nH]n2)c2cccn2n1,inactive
19,CS(=O)(=O)c1ccc(C2=C(c3ccccc3)C(=O)OC2)cc1,inactive
20,CNC(=O)c1c(-c2ccc(F)cc2)oc2cc(N(CCO)S(C)(=O)=O)c(C3CC3)cc12,inactive
21,COc1ccc(Cn2ccc3ccc(C(=O)NO)cc32)cc1,inactive
22,NS(=O)(=O)c1cc(Cl)c(Cl)c(S(N)(=O)=O)c1,inactive
23,O=C(c1ccc(C(=O)N2CCC(N3CCCC3)CC2)c(Nc2ccccc2)c1)N1CCC(N2CCCC2)CC1,inactive
24,CC1CCN(c2cc(N3CCN(C)CC3)ccc2NC(=O)c2cc(C#N)c[nH]2)CC1,inactive
25,COc1cc(Nc2nc3ccccc3nc2NS(=O)(=O)c2ccc(NC(=O)c3ccc(C)c(OC)c3)cc2)cc(OC)c1,inactive
26,CN1c2ccccc2C(=O)N2CCc3c([nH]c4ccccc34)C21 (stereo not given),inactive
27,Cc1ccc2c(c1)C(=O)[C@]1(O)CCN(c3ccccc3)C1=N2,inactive
28,CCNC(=O)c1noc(-c2cc(C(C)C)c(O)cc2O)c1-c1ccc(CN2CCOCC2)cc1,inactive
29,CN1CCN(c2cccc(Nc3nc4c(-c5ccc(S(C)(=O)=O)cc5)cccn4n3)c2)CC1,inactive
30,CCN1CCN(c2ccc(Nc3cc(N(C)C(=O)Nc4c(Cl)c(OC)cc(OC)c4Cl)ncn3)cc2)CC1,inactive
